Shown are actives, neighbours in structure and some others; about 2.2% of the full set was active somewhere.
cardiac RTF act = cardiac RTF calcium sensitization; AID 493008; activation, % at 7.2 µM; 0.24% of 340,000 active; IANBD-labeled TnC RTF fluorescence at EC20 calcium; 0% EC20 calcium, 100% full calcium; P19429+P45379;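 active means activation above the mean over all tested compounds plus 3 SD, cut at about 30% in these data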;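 further: rise in fluorescence read as greater calcium sensitivity of cardiac thin filaments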
Myeloid diff MLP = promotes myeloid progenitor differentiation. ER-HoxA9 myeloid progenitors, lysozyme-GFP differentiation, flow cytometry. calls only at 10 µM. 1% of 360,000 active. AID 624256;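 active means normalized GFP-positive differentiation at or above the plate's own cutoff, the solvent-only control mean plus 3 SD; inconclusive means no clear call, values can overlap the other calls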;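 further: cells exposed to compound for four days before flow analysis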
CRFBP-R2 block = antagonists of CRF-binding protein/CRF-R2 receptor complex. HEK293 CRF-R2/CRF-BP, CRF-induced calcium fluorescence. inhibition, % at 11.8 µM. 0.59% of 350,000 active. AID 588475;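 active means inhibition of the ligand-induced calcium signal above about 50% at the single tested concentration, limit read from the data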
RTF Ca sens inh = cardiac RTF calcium desensitization; 0.12% of 340,000 active; P19429+P45379; inhibition, % at 7.15 µM; IANBD-labeled cardiac RTF, Ca2+ fluorescence;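 active means inhibition above the mean inhibition of all tested compounds plus 3 SD, cut at about 17% in these data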;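 further: assay run at fixed EC70 calcium of 1.6 mM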
CRFR2-BP ag = agonists of human CRF-binding protein/CRF-R2 receptor complex; HEK293 CRF-R2/CRF-BP, calcium dye fluorescence (FLIPR); percent of saturating CRF peptide response; activation, % at 13.2 µM; 0.46% of 350,000 active; AID 588473;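 active means activation of at least 50%, plus an integration ratio under a set limit after plate pattern correction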
Myeloid diff CP1 = promotes myeloid progenitor differentiation | calls only | ER-HoxA9 myeloid progenitors, GFP/Mac1 double-positive flow | AID 651706 | 2% of 2,300 active | shares compounds with Myeloid diff MLP;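 active means share of green or green-and-red cells above 9 and 9% in run 1 or 4 and 3% in run 2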
GFP autofluor = compound fluorescence in myeloid differentiation counter-screen; fluorescence response, % (no concentration beside the values); ER-HoxA9 myeloid progenitors, no estrogen, GFP autofluorescence flow cytometry; vehicle wells 0%, positive control 100%; 7.4% of 2,300 active; shares compounds with Myeloid diff MLP;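 active means over 5% cells positive for green fluorescent reporter, or over 2% positive for both it and APC stain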
Each line names hits and unclear results; the compound was inactive in the other large screens (follow-up assays come after a bar, where shown).

O=C(Cc1ccccc1)NCC(=O)OCC(=O)c1ccc(OC(=O)c2ccccc2)cc1	none | Myeloid diff CP1 inactive | GFP autofluor inactive
O=C(NCCc1ccc(F)cc1)Nc1ccccc1Cl	none
CCNc1nc(NCC)n2c(SC(C(=O)Nc3cc(C)ccc3OC)c3ccccc3)nnc2n1 (stereo not drawn)	none
CC(Sc1nc2ccccc2c(=O)n1C)C(=O)Nc1ccc2c(c1)OCCO2 (stereo not drawn)	none | Myeloid diff CP1 inactive | GFP autofluor inactive
COc1ccc([C@H]2N[C@]3(CCCN(Cc4cccn4C)C3=O)[C@H]3C(=O)N(Cc4ccccc4)C(=O)[C@@H]23)cc1	none (no result: cardiac RTF act, RTF Ca sens inh) | Myeloid diff CP1 inactive | GFP autofluor inactive
COC(=O)c1cccc(C(=O)Nc2ccc(F)cc2)n1	none | Myeloid diff CP1 inactive | GFP autofluor inactive
O=C(CCCN1C(=O)/C(=C/c2ccco2)SC1=S)Nc1cccc(C(=O)O)c1	none | Myeloid diff CP1 active | GFP autofluor inactive
COc1ccc([C@H]2CC(=O)C[C@@H](CCn3cc(C)nn3)O2)cc1	none (no result: cardiac RTF act, CRFBP-R2 block, RTF Ca sens inh, CRFR2-BP ag)
CN(C)c1ccc(S(=O)(=O)N2CCCCC2)cc1NC(=O)CN1C(=O)NC2(CCCC2)C1=O	none
COC(=O)C1=C(C)Nc2nnnn2C1c1ccco1 (stereo not drawn)	none (no result: Myeloid diff MLP) | Myeloid diff CP1 inactive | GFP autofluor inactive
O=Cc1sc(Nc2ccccc2)nc1Cl	Myeloid diff MLP active | Myeloid diff CP1 inactive | GFP autofluor 52
C[C@H](NC(=O)N1CCn2c1nc1ccccc12)C(=O)NCc1ccc2c(c1)OCO2	Myeloid diff MLP inconclusive
CC1(C(=O)Nc2ccc(Cl)cc2)Cc2c(-c3cccc(C(F)(F)F)c3)ccnc2O1 (stereo not drawn)	none (no result: cardiac RTF act, CRFBP-R2 block, RTF Ca sens inh, CRFR2-BP ag)
Cn1c(CC(=O)Nc2ccccc2Cl)nnc1SCC(=O)NC1=NCCS1	none (no result: Myeloid diff MLP)
N=c1c2c(n(Cc3ccccc3)c3c1CCC3)CCC2	Myeloid diff MLP active | Myeloid diff CP1 inactive | GFP autofluor inactive
CCC(Oc1ccccc1)C(=O)Nc1nnc(S(=O)(=O)N2CCCC2)s1 (stereo not drawn)	none
Cn1cccc1CN1CCC[C@]2(N[C@H](c3ccccc3)[C@@H]3C(=O)N(Cc4ccccc4)C(=O)[C@@H]32)C1=O	none (no result: cardiac RTF act, RTF Ca sens inh)
N#Cc1ccc(NC(=O)COC(=O)c2cccc(S(=O)(=O)N3CCCC3)c2)cc1	none (no result: cardiac RTF act, RTF Ca sens inh)
CC(OC(=O)c1cc(O)c2ccccc2c1O)C(=O)Nc1ccc(C(N)=O)cc1 (stereo not drawn)	Myeloid diff MLP active | Myeloid diff CP1 inactive | GFP autofluor inactive
CCN1CCc2c(sc(NC(=O)c3ccc(S(=O)(=O)N(CC)c4ccccc4)cc3)c2C(N)=O)C1	Myeloid diff MLP active, CRFR2-BP ag 201 | Myeloid diff CP1 inactive | GFP autofluor 15
COc1ccc(CCNC(=O)c2cc(-c3ccccc3O)n[nH]2)cc1OC	none
OC(CNc1nc(C(F)(F)F)nc2ccccc12)c1ccccc1 (stereo not drawn)	none
O=C(NNC(=S)NC(=O)c1cccc([N+](=O)[O-])c1)c1ccc(O)cc1	none
COc1cccc(C(NC(C)=O)c2nc(-c3cccc(C(C)C)c3)cs2)c1 (stereo not drawn)	none (no result: cardiac RTF act, CRFBP-R2 block, RTF Ca sens inh, CRFR2-BP ag)
COc1cc(/C=C2\CC/C(=C\c3cc(OC)c(OC)c(OC)c3)C2=O)cc(OC)c1OC	Myeloid diff MLP active | Myeloid diff CP1 inactive | GFP autofluor inactive
CCN(C(=O)c1ccc(NC(=O)C2CCCCC2C(=O)O)cc1)c1ccccc1 (stereo not drawn)	none (no result: cardiac RTF act, RTF Ca sens inh)
COc1ccc(C2=Nn3c([n+](C)c4ccccc43)SC2)cc1	Myeloid diff MLP inconclusive
O=C(O)c1cc(-c2ccc(Cl)cc2)n(-c2ccc(F)cc2)n1	none
CCCCNc1c(-c2cc3ccccc3o2)nc2nc(C)cc(C)n12	Myeloid diff MLP active (no result: cardiac RTF act, CRFBP-R2 block, RTF Ca sens inh, CRFR2-BP ag) | Myeloid diff CP1 inactive | GFP autofluor inactive
O=[N+]([O-])c1ccc(/C=N/Nc2ccc3ccccc3c2)o1	Myeloid diff MLP active | Myeloid diff CP1 inactive | GFP autofluor 8.1
O=C(CSc1nnc2ccccn12)Nc1ccccc1C(=O)O	none
O=C(COC(=O)COc1cccc2ccccc12)NCC(F)(F)F	none | Myeloid diff CP1 inactive | GFP autofluor inactive
Cc1ccc(C)c(NC(=O)CS(=O)(=O)c2cn(C)c3ccccc23)c1	none | Myeloid diff CP1 inactive | GFP autofluor inactive
COc1ccc(CN2CCC[C@]3(N[C@H](c4ccc(C)cc4)[C@@H]4C(=O)N(Cc5ccccc5)C(=O)[C@@H]43)C2=O)cc1	none (no result: cardiac RTF act, RTF Ca sens inh) | Myeloid diff CP1 inactive | GFP autofluor inactive
c1ccc(Cc2c(-c3ccccc3)nc3c4ccccc4ccn23)cc1	Myeloid diff MLP active (no result: cardiac RTF act, RTF Ca sens inh) | Myeloid diff CP1 inactive | GFP autofluor inactive
Cc1cccc(C)c1-n1nnnc1S(=O)(=O)Cc1ccccc1Cl	none | Myeloid diff CP1 inactive | GFP autofluor inactive
CCCC1=[N+](CC(=O)c2ccccc2)CCn2cccc21	none | Myeloid diff CP1 inactive | GFP autofluor inactive
NC(=O)NC(Cc1ccccc1)c1ccccc1 (stereo not drawn)	Myeloid diff MLP active | Myeloid diff CP1 inactive | GFP autofluor inactive
Cc1cc(C)c(S(=O)(=O)N2CCCOC2CNC(=O)C(=O)NCCc2c[nH]c3ccccc23)c(C)c1 (stereo not drawn)	none
CC(=O)Nc1ccc(NC(=O)c2cccc(C(=O)OC(C)C)n2)cc1	none
O=P(Cc1cc(Br)cc(Br)c1OCCO)(c1ccccc1)c1ccccc1	none
CC1Cc2c([nH]c(=O)n(-c3ccccc3)c2=O)O1 (stereo not drawn)	none | Myeloid diff CP1 inactive | GFP autofluor inactive
C#CC[N+]1(CC#Cc2ccccc2)CCCCC1	none
O=c1[nH]c(=S)[nH]c2nc(-c3ccccc3)cnc12	none
Cc1nc(SCC(=O)NCC2CCCO2)c2cc(-c3ccccc3)sc2n1 (stereo not drawn)	none | Myeloid diff CP1 inactive | GFP autofluor inactive
CC(C)CCNC(=O)C(Cc1ccccc1)NS(=O)(=O)c1ccc2c(c1)c(=O)n(C)c(=O)n2C (stereo not drawn)	Myeloid diff MLP active | Myeloid diff CP1 inactive | GFP autofluor inactive
CC(=O)N1c2ccc(S(=O)(=O)N(C)CC(=O)N3CCCC3)cc2CC1C (stereo not drawn)	none
COc1ccc(S(=O)(=O)N2CCN(CCOc3ccccc3Cl)CC2)cc1OC	none | Myeloid diff CP1 inactive | GFP autofluor inactive
Cc1cc(C)n(-c2nnc3n2N=C(c2c[nH]c4ccccc24)CS3)n1	none | Myeloid diff CP1 inactive | GFP autofluor inactive
O=C(NCc1ccco1)c1ccc2c(c1)N(Cc1ccc(Cl)cc1)CCS2	none
CCNC(=S)NNc1nc(N2CCCCC2)nc(N2CCOCC2)n1	none
CC(=O)c1ccc(NC(=O)c2ccc([N+](=O)[O-])o2)cc1	Myeloid diff MLP inconclusive
CC12C(=O)N(Cc3ccccc3)C(=O)C1C1C=CC2C1 (stereo not drawn)	none
O=C(Nc1ccc(Oc2cccc(C(F)(F)F)c2)nc1)c1ccco1	none
CCCNC(=O)N(C)C[C@H]1Oc2ncc(Br)cc2C(=O)N([C@H](C)CO)C[C@H]1C	none (no result: cardiac RTF act, RTF Ca sens inh)
Cc1cc(C(=O)CN2C(=O)C(=O)N(Cc3ccco3)C2=O)c(C)n1CCc1ccc(F)cc1	none | Myeloid diff CP1 inactive | GFP autofluor inactive
